Data reported in PubChem BioAssay (NCATS).
Records with an inconclusive call do not appear. Calls of active or inactive are those of the source. Calls follow the shape of the dose curve; as a rule, active = well fitted curve in the direction sought with a large enough effect; inconclusive = small, poorly fitted or top-dose-only effect, or another doubt; inactive = no such curve, though single readings can be large; an effect the other way counts as inactive or inconclusive.

Assays:
[1] = molecular target: Glutathione peroxidase 1 (Homo sapiens) (UniProt P07203); experiment: Primary qHTS Assay for Inhibitors of Recombinant Selenoprotein Glutathione Peroxidase 1 (GPX1) (AID 1845191); also: nearly all actives have a fitted effect of over 65% in size; as to activity, negative = inhibition: % is scaled to controls: 0 for no effect and ±100 for the full control effect
Outline: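 GR-coupled assay: compounds preincubated 30 min at room temperature with GPX1, then reaction started with CHP; final 10 nM GPX1, 1 mM GSH, 0.5 mM CHP, 0.5 mM NADPH, 100 nM GR, 0.01% BSA, pH 7.5 Tris buffer. NADPH fluorescence (340/450 nm) read at 0 and 15 min.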

[2] = molecular target: Phospholipid hydroperoxide glutathione peroxidase GPX4 (Homo sapiens) (UniProt P36969); experiment: Primary qHTS Assay for Inhibitors of Recombinant Selenoprotein Glutathione Peroxidase 4 (GPX4) (AID 1845192); also: series mostly up to about 50 µM; % is scaled to controls: 0 for no effect and ±100 for the full control effect; nearly all actives have a fitted effect of over 65% in size
Outline: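 GR-coupled assay: recombinant GPX4 preincubated 30 min with compound at room temperature; final 200 nM GPX4, 1 mM GSH, 0.5 mM cumene hydroperoxide, 0.5 mM NADPH, 100 nM GR, 0.01% BSA, pH 7.5 Tris. NADPH fluorescence (340/450 nm) read at 0 and 15 min.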

[3] = system: Nanoluciferase (engineered Oplophorus gracilirostris luciferase); experiment: Primary Nanoluciferase (NLuc) qHTS assay for identification of artifact compounds. (AID 1845222);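 also: series mostly up to about 54 µM; 0% = DMSO and -100% = no enzyme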
Outline: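 Diluted conditioned medium from NLuc-expressing S16 cells treated with compounds for 15 min at room temperature, then Nano-Glo substrate added; luminescence read after 5 min. Percent inhibition versus no-enzyme and DMSO controls fitted to 4-parameter Hill equation.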

[4] = Primary redox qHTS assay for identification of artifact compounds. (AID 1845223);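 also: 0% = DMSO and 100% = reference compound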
Outline: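 Amplex Red (25 uM) and HRP (250 mU/mL) in HBSS, with compounds for 15 min, then 250 uM DTT for 30 min, room temperature, dark. Fluorescence 525/598 nm read; normalized to DMSO and 10 uM DA3003; Hill fit.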

[5] = Primary fluorescence-based thiol-reactive (MSTI) qHTS assay for identification of artifact compounds. (AID 1845221);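 also: series mostly up to about 54 µM; thiol-reactive compounds lower the probe fluorescence signal; nearly all actives have a fitted effect of over 65% in size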
Outline: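 Curve-fitted percent inhibition (4-parameter Hill) derived from fluorescence, Ex 525/Em 598 nm, scaled with Acetyl-MSTI and MSTI; 1 h incubation at room temperature.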

[6] = molecular target: Luciferin 4-monooxygenase (Photinus pyralis) (UniProt P08659); experiment: Primary firefly luciferase (FLuc) qHTS assay for identification of artifact compounds. (AID 1845220); also: nearly all actives have a fitted effect of over 60% in size
Outline: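 D-luciferin and ATP (10 uM each, final) in Tris acetate buffer pH 7.6 were incubated with compounds for 15 min at room temperature. The reaction was started with 10 nM Photinus pyralis luciferase and luminescence read after 5 min. Percent inhibition was fitted to a 4-parameter Hill equation.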

Sequence of Glutathione peroxidase 1 (Homo sapiens) (P07203 whole entry, looked up): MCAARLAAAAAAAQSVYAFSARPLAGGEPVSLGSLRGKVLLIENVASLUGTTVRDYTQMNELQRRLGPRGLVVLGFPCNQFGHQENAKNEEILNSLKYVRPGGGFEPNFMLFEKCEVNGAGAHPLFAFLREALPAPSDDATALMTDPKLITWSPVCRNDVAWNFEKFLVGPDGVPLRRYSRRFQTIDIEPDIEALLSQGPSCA
Sequence of Phospholipid hydroperoxide glutathione peroxidase GPX4 (Homo sapiens) (P36969 whole entry, looked up): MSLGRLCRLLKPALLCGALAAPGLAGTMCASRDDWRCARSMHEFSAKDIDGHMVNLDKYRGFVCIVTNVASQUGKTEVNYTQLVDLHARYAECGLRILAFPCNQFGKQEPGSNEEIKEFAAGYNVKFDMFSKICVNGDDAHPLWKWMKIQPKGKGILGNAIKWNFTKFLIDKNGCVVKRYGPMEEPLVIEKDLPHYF

CC(C)S(=O)(=O)NC[C@@H]1CC(c2ccc(N3CCCC3)c(F)c2)=NO1
inactive: Potency [1] | Potency [2] | Potency [3] | Potency [4]

CC(C)c1ccc(-c2cc(=O)c3ccccc3o2)cc1
inactive: Potency [1] | Potency [2] | Potency [5] | Potency [3] | Potency [4]

O=C(Nc1ccccc1C(=O)Nc1ccc(CCO)cc1)c1ccc([N+](=O)[O-])cc1
inactive: Potency [1] | Potency [2] | Potency [3] | Potency [4]

C/C=C(\C)C(=O)O[C@@H]1[C@@H](C)[C@]2(O)[C@@H]3C=C(C)C(=O)[C@H]3CC(CO)=C[C@H]2C2C(C)(C)[C@@]21OC(=O)C(C)CC (some centres not stated)
inactive: Potency [1] | Potency [2] | Potency [5] | Potency [3] | Potency [4]

CN1CC2CN(c3ccc4oc5ccccc5c(=O)c4c3)CC2C1 (configuration not stated)
inactive: Potency [1] | Potency [2] | Potency [3] | Potency [4]

COc1ccc2cc3c(NC(=O)c4ccco4)nn(C)c3nc2c1
inactive: Potency [1] | Potency [6] | Potency [5] | Potency [4]

CCC(CC)C(c1ccc(Nc2nc3ccccc3s2)cc1)n1cncn1 (configuration not stated)
inactive: Potency [1] | Potency [6] | Potency [5] | Potency [3] | Potency [4]

CC(C)[C@@H](c1ccc(C(F)(F)F)cc1CN(Cc1cc(C(F)(F)F)cc(C(F)(F)F)c1)c1nnn(C)n1)N1CCC(C(=O)O)CC1
inactive: Potency [1] | Potency [6] | Potency [5] | Potency [3] | Potency [4]

CC(C)(C)Oc1ccc(OCC2Cc3ccccc3CN2C(=O)c2cccc3ccccc23)cc1 (configuration not stated)
inactive: Potency [1] | Potency [6] | Potency [5] | Potency [3] | Potency [4]

C=C1/C(=C/C=C2\CCC[C@]3(C)[C@@H]([C@H](C)CC[C@@H](O)C(C)(C)O)CC[C@@H]23)C[C@@H](O)C[C@@H]1O
inactive: Potency [1] | Potency [6] | Potency [5] | Potency [3]

COc1ccc(CCc2nc3cc(-c4c(C)noc4C)ccc3n2CC(C)N2CCOCC2)cc1Cl (configuration not stated)
inactive: Potency [1] | Potency [6] | Potency [5] | Potency [3]

CC(=O)NC(C(=O)O[C@H]1CCC(C)(C)[C@@H]2CC=C3C(=O)OCC3(O)[C@@]12C)C(C)C (some centres not stated)
inactive: Potency [1] | Potency [6] | Potency [5] | Potency [3] | Potency [4]

Cn1ncnc1[C@H]1c2n[nH]c(=O)c3cc(F)cc(c23)N[C@@H]1c1ccc(F)cc1
inactive: Potency [1] | Potency [6] | Potency [5] | Potency [4]

Cc1cc(F)c(C(=O)Nc2cccc(-c3nncn3C(C)C)n2)cc1-n1cnc(C2CC2)c1
inactive: Potency [1] | Potency [6] | Potency [5] | Potency [3]

CC[C@@H]1C[C@]1(NC(=O)[C@@H]1C[C@@H]2CN1C(=O)[C@H](C(C)(C)C)NC(=O)OCC(C)(C)CCCCc1cccc3c1CN(C3)C(=O)O2)C(=O)NS(=O)(=O)C1CC1
inactive: Potency [1] | Potency [6] | Potency [5] | Potency [3] | Potency [4]

Cc1ccc(S(=O)(=O)NCc2ccc(C(=O)NCCN(Cc3ccccc3)C(C)C)cc2)cc1
inactive: Potency [1] | Potency [6] | Potency [5] | Potency [3] | Potency [4]

COc1ccc(-n2c(SCCCN3C(=O)c4cccc5cccc(c45)C3=O)nnc2-c2ccncc2)cc1
inactive: Potency [1] | Potency [6] | Potency [5] | Potency [3] | Potency [4]

COC(=O)CC[C@@H](C)C1CCC2C3CCC4C[C@H](OC(C)=O)CCC4(C)C3C[C@H](O)C21C (some centres not stated)
inactive: Potency [1] | Potency [6] | Potency [5] | Potency [3] | Potency [4]

CNCc1cc(-c2ccccc2F)n(S(=O)(=O)c2cccnc2)c1
inactive: Potency [1] | Potency [6] | Potency [5] | Potency [3] | Potency [4]

CC1(C)CC[C@]23CO[C@@]4(CCC5[C@@]6(C)CC[C@H](O[C@@H]7OC[C@H](O[C@@H]8O[C@H](CO)[C@@H](O)[C@H](O)[C@H]8O[C@@H]8OC[C@@H](O)[C@H](O)[C@H]8O)[C@H](O)[C@H]7O)[C@@](C)(CO)C6CC[C@@]5(C)[C@]4(C)CC2=O)[C@@H]3C1 (some centres not stated)
inactive: Potency [1] | outcome [6] inactive [at 11.6 µM] | activity change, negative = thiol reactive [5] 249% [at 11.5 µM] | activity, negative = inhibition [3] 3.95% [at 11.6 µM] | redox activity (% of DA3003) [4] -0.913% [at 11.5 µM]

N#Cc1ccc(N2N=C3c4ccc(C(=O)O)cc4CC[C@@H]3[C@@H]2C2CCCC2)cc1Cl
inactive: Potency [1] | Potency [6] | Potency [5] | Potency [3] | Potency [4]

CC(C)C[C@@H]1NC(=O)[C@@H](Cc2ccccc2)NC(=O)C(CCCCCC(=O)C2CO2)NC(=O)[C@@H]2CCCCN2C1=O (some centres not stated)
inactive: Potency [1] | Potency [6] | Potency [5] | Potency [3] | Potency [4]

COc1cc([C@H]2O[C@H](c3cc(OC)c4c(c3)OCO4)[C@H](C)[C@H]2C)cc(OC)c1OC
inactive: Potency [1] | Potency [6] | Potency [5] | Potency [3] | Potency [4]

COc1ccc(C#Cc2ccc(C(=O)N3CCC[C@@H](O)C3)c(F)c2)cc1
inactive: Potency [1] | Potency [6] | Potency [5] | Potency [3] | Potency [4]

C#CC(=O)N(c1ccc(OC)cc1OC)C(C(=O)NCC(=O)OCC)c1cccs1 (configuration not stated)
inactive: Potency [1] | Potency [6] | Potency [5] | Potency [3] | Potency [4]
